“And” between values parts separate entries of the source, which are not always exact repeats. Equal values may be shown once. Among all 74,000 compounds or so, about 1,100 (1.5%) were called active. Not shown: some 5% with an inconclusive outcome. The list comes from a sample in which actives are over-represented; it also holds similar structures and randomly drawn compounds. Entries that show only a call come without a potency. Values without a mark were called inactive. Calls come from the whole dose curve; as a rule, active = well fitted inhibition curve with a large enough effect; inconclusive = small, poorly fitted or top-dose-only effect; inactive = no such curve, though single readings can be large or run the other way.
Potency is the fitted concentration of half-maximal effect.

The target of this experiment is Polyunsaturated fatty acid lipoxygenase ALOX15 (Homo sapiens) (UniProt P16050). Put plainly: qHTS Assay for Inhibitors of 15-hLO (15-human lipoxygenase). Note: nearly all actives have a fitted effect of over 55% in size. The conditions noted are these: purified 15hLO-1, xylenol orange hydroperoxide absorbance; series mostly up to 57.1 µM. From the text: Assay Overview: NIH Molecular Libraries Screening Centers Network [MLSCN] NIH Chemical Genomics Center [NCGC] MLSCN Grant: MH081283-01A1 PI Name: Holman, T.R., University of California, Santa Cruz Human lipoxygenase 15hLO-1 is a member of the closely related lipoxygenase family of enzymes which catalyze the site-specific oxidation of arachidonic acid to various hormone precursor molecules and as such is a candidate for drug development in a variety of disease areas, such as cancer and inflammation. Inhibition of 15hLO-1 activity was screened by utilizing arachidonic acid as a substrate. The extent of hydroperoxide product formation was measured by a secondary chromogenic reaction in which xylenol orange (XO, Sigma-Aldrich, cat. number 39,818-7) reacts with the ferric ions produced from the reaction between the hydroperoxide and ferrous ions. The Fe(III)-XO complex is characterized with red-shifted absorbance at 560 nm. A purified preparation of human 15hLO-1 was supplied by Professor Ted Holman, University of California, Santa Cruz.
Chain of Polyunsaturated fatty acid lipoxygenase ALOX15 (Homo sapiens) (P16050 whole entry, looked up): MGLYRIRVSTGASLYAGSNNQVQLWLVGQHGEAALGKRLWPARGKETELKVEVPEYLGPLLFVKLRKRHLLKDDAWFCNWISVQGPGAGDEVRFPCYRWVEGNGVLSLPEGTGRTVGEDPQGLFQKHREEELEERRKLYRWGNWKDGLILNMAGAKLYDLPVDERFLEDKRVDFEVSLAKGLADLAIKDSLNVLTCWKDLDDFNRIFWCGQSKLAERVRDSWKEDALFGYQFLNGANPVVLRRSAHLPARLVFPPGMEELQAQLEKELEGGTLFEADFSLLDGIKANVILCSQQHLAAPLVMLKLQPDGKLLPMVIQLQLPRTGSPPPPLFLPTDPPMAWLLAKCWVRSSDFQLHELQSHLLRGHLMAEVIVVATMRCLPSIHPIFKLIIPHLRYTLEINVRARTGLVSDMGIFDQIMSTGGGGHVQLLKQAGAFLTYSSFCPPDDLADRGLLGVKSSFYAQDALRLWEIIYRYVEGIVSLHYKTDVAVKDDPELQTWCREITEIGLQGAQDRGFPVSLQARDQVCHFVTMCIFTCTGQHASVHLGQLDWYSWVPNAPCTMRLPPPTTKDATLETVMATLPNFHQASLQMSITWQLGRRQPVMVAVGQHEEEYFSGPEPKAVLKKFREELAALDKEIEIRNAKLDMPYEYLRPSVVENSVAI
Assay Protocol: Buffer: 25 mM Hepes pH 7.5, 0.01% Triton X-100. Reagents/Controls: Buffer in columns 3 and 4 as negative control (no enzyme). Substrate solution: 50 uM arachidonic acid (Sigma-Aldrich, St. Louis, MO) final concentration dispensed throughout the plate. Enzyme: 40 nM 15hLO-1 final concentration in columns 1, 2, 5-48. Column 1 is neutral (100% activity). Column 2 contained pin-transferred titration of NDGA (nordihidroguaiaretic acid, Sigma-Aldrich, N 5023, top concentration 10 mM in DMSO, then 1:2 dilution in duplicate). (Dilution factor: 23 nL into 4 uL.) Chromogenic detection reagent (divalent iron/xylenol orange, Fe-XO): 200 uM xylenol orange plus 300 uM ferrous ammonium sulfate prepared freshly in 50 mM sulfuric acid. Assay Steps: Three uL of enzyme were dispensed to 1536-well Greiner black clear bottom plates. Compounds and controls (23 nL) were transferred via Kalypsys PinTool. The plates were incubated for 15 min at room temperature, and then 1 uL of substrate solution was added to start the reaction. After room temperature incubation for 6 minutes, 4 uL of Fe-XO solution was added to each well followed by a short spin (1000 rpm, 15 sec) and the plates were then incubated for 30 min. The absorbance at 405 and 573 nm were measured using ViewLux (Perkin-Elmer) High-throughput CCD imager and absorbance protocol settings. The 573-to-405 absorbance ratio was used to compute reaction progress.
On to `COC(=O)Cc1csc(Nc2c(C)n(C)n(-c3ccccc3)c2=O)n1`, for which the activity change, negative = inhibition entry is “inactive”. On to `Cc1ccc(S(=O)(=O)C(C#N)c2nc3ccccc3nc2N2CCCC2)cc1C` (configuration not stated), for which the Potency is 12.6 µM (active). As to `O=C1[C@H]2[C@H]3[C@H](O)[C@H](O)C/C(=N/OCc4ccccc4)[C@H]3CC[C@@H]2C(=O)N1Cc1ccccc1`, the activity change, negative = inhibition was 6.17% [at 11.4 µM]. Still for that read-out and setting: the result for `COc1ccc(/C=C/NC(=O)Cc2ccc(OC)c(OC)c2)cc1` reads 4.24% [at 11.4 µM] and -3.82% [at 11.4 µM]; that for `CN(CCOc1ccc(CC2SC(=O)NC2=O)cc1)c1ccccn1` (configuration not stated), “inactive”; that for `COc1ccc2[nH]cc(CCNc3ncnc4ccc(-c5ccc(C(=O)N(C)C)cc5)cc34)c2c1`, “inactive”.

`CCC(CCC(C)C1CCC2C3CC=C4CC(O)CC[C@@]4(C)C3CC[C@@]12C)C(C)C` (some centres not stated): the activity change, negative = inhibition entry is “inactive”. On the same count and under the same terms, to `N#Cc1ccc(COC(=O)Cn2nnc(-c3ccccc3)n2)cc1` belongs “inactive”; to `Cc1ccc2c(c1)C(O)(CC(=O)c1cccnc1)C(=O)N2` (configuration not stated), “inactive”; to `Clc1ccc(CSc2nnc([C@@H]3CCCN3)o2)cc1`, “inactive”. For `CO[C@H]1COC(=O)C/C=C\[C@H](C)COC(=O)[C@@H](OCc2ccccc2)/C=C\[C@@H]1C`, the activity change, negative = inhibition was 5.89% [at 11.4 µM]. As to `CCCc1[nH]nc2c1C(C1CC=CCC1)C(C#N)=C(N)O2` (configuration not stated), the activity change, negative = inhibition entry is “inactive”.

As for `CCN(CC)c1ccc2oc(=O)c(C)nc2c1`, the Potency is 25.1 µM (active).

Regarding `O=C(CSc1nc2[nH]ncc2c(=O)n1-c1ccccc1)N1CCCc2ccccc21`, the Potency was 15.8 µM (active). With `c1cnn(-c2cc(N3CCOCC3)ncn2)c1`, the activity change, negative = inhibition entry is “inactive”.

Turning to `Cc1ccc(C)c(NC(=O)CSc2nnc(Cc3cccn3C)n2-c2ccc(F)cc2)c1`, the activity change, negative = inhibition result is “inactive”. Still for that read-out and setting: to `CN(C)CCc1c[nH]c2ccc(Cn3cncn3)cc12` belongs “inactive”. On to `Cc1cccn2c(=O)c3cc(C(=O)NCc4ccccn4)n(C)c3nc12`, for which the activity change, negative = inhibition result was “inactive”. Consider `Oc1cc(O)c2c(c1)OC(c1ccc(O)c(O)c1)C(O)C2` (configuration not stated), for which the Potency was 12.6 µM (active). For `Oc1ccc(-c2csc(Nc3cccnc3)n2)cc1`, the activity change, negative = inhibition entry was “inactive”. Turning to `Nc1nc2c(nc(Cl)n2C2OC(CO)C(O)C2O)c(=O)[nH]1` (configuration not stated), the activity change, negative = inhibition result is “inactive”. As for `CCC1(C)CC(=O)NC1=O` (configuration not stated), the activity change, negative = inhibition result was “inactive”. For `CC1OC(OCC2OC(Oc3c(-c4ccc(O)c(O)c4)oc4cc(O)cc(O)c4c3=O)C(O)C(O)C2O)[C@@H](O)C(O)C1O` (some centres not stated), the activity change, negative = inhibition result was “inactive”. Regarding `CO[C@@H]1COC(=O)C/C=C\[C@H](C)[C@@H](NS(=O)(=O)c2ccc(C)cc2)COC(=O)C/C=C\[C@@H]1C`, the activity change, negative = inhibition was 7.8% [at 11.4 µM] and 8.79% [at 11.4 µM]. Regarding `C=C1C([C@@]2(C)C(OC(C)=O)CC(=O)O[C@@](C)(COC(C)=O)C2CC(=O)OC)C(OC=O)C(OC(=O)C(O)C(C)CC)[C@]2(C)C(c3ccoc3)CC(=O)C12O` (some centres not stated), the activity change, negative = inhibition entry is “inactive”.

For `CC(C)NC(=O)N1CCC2(CC1)CCN(C(=O)c1cccn1C)CC2`, the activity change, negative = inhibition entry is “inactive”. With `O=C(O)c1ccc(Cl)c(S(=O)(=O)Nc2ccccc2Cl)c1`, the activity change, negative = inhibition entry was “inactive”. Regarding `CC[C@@H]1Cc2cc(O)ccc2C2=C1c1ccc(O)cc1C[C@H]2CC`, the Potency is 10 µM (active). On to `CC1(C)OC(C(O)(c2ccccc2)c2ccccc2)C(C(O)(c2ccccc2)c2ccccc2)O1` (configuration not stated), for which the activity change, negative = inhibition was 14.5% [at 11.4 µM]. Still for that read-out and setting: to `C/C(CCN1CCCCc2nc(C)c(C)cc21)=N\O[C@@H](C)c1cn([C@@H]2COC[C@@H]2O)nn1` belongs 3.97% [at 11.4 µM]; to `Cc1csc(-c2nc3ccccc3n2C)n1`, “inactive”; to `Cc1cccc(-c2cc(=O)c3cc(C)ccc3o2)c1`, “inactive”. With `CCOC(=O)c1cccc(NC(=O)CCn2nnc3ccccc32)c1`, the activity change, negative = inhibition result is “inactive”. Regarding `COC(=O)Nc1c(C)n(C)n(-c2ccccc2)c1=O`, the activity change, negative = inhibition entry was “inactive”. As to `CC(=O)Oc1c2c(c3c(c1CC=C(C)C)O[C@@]14C(=CC5CC1C(C)(C)OC4(C/C=C(\C)C(=O)O)C5=O)C3=O)OC(C)(CCC=C(C)C)C=C2` (some centres not stated), the activity change, negative = inhibition entry was “inactive”. Take `CO[C@H]1COC(=O)[C@@H](C)NC(=O)C/C=C\[C@@H](C)[C@H](OC)COC(=O)C/C=C\[C@@H]1C`: the activity change, negative = inhibition was -1.15% [at 11.4 µM]. In the case of `CCc1ccc2oc(-c3ccc(N)cc3)nc2c1`, the activity change, negative = inhibition entry was “inactive”. As to `Cc1cccc(-n2c(N)c(C(=O)N3CCN(C)CC3)sc2=S)c1`, the activity change, negative = inhibition result is “inactive”. On to `CCOc1ccc2[nH]c(=O)c(CN(Cc3nnnn3Cc3ccccc3)CC3CCCO3)cc2c1` (configuration not stated), for which the activity change, negative = inhibition result was “inactive”.

As to `COc1ccc2[nH]c(=O)c(CN(Cc3nnnn3CCc3ccccc3)CC3CCCO3)cc2c1` (configuration not stated), the Potency was 1.26 µM (active). Consider `CO[C@H]1COC(=O)[C@H](Cc2ccccc2)NC(=O)C/C=C\[C@@H](C)[C@H](OC)COC(=O)C/C=C\[C@@H]1C`, for which the activity change, negative = inhibition was 10.5% [at 11.4 µM]. On to `Cc1ccnc(N2CCC(C(=O)NC3CCCCCC3)CC2)n1`, for which the activity change, negative = inhibition entry was “inactive”.

The values are drawn from PubChem BioAssay AID887 (National Center for Advancing Translational Sciences (NCATS), 2007).
